Source: PubChem BioAssay (EPA / NIEHS)
Active and inactive are the calls of the source. How the source made its calls: active means hit-call score of the fitted dose curve at least 0.9, where 1 is the maximum; inactive means score below 0.9.

What follows are molecules tested against Hypoxia-inducible factor 1-alpha (Homo sapiens) (UniProt Q16665) (assay: ATG_HIF1a_CIS: Attagene CIS-FACTORIAL HepG2 Assay for human Hypoxia Inducible Factor 1 (HIF1A) (AID 2282951)). Details: HepG2 Attagene cis-factorial HIF1a reporter transcription; actives raise or lower the signal.
Procedure: ATG_CIS is a cell-based, multiplexed-readout assay that uses HepG2, a human liver cell line, with measurements taken at 24 hours after chemical dosing in a 24-well plate.ATG_HIF1a_CIS is one of 52 assay component(s) measured or calculated from the ATG_CIS assay. It is designed to make measurements of mRNA induction, a form of inducible reporter, as detected with fluorescence intensity signals by Reverse transcription polymerase chain reaction (RT-PCR) and Capillary electrophoresis technology.Data from the assay component ATG_HIF1a_CIS was analyzed into 1 assay endpoint. This assay endpoint, ATG_HIF1a_CIS, was analyzed with bidirectional fitting relative to DMSO as the negative control and baseline of activity. Using a type of inducible reporter, measures of mRNA for gain or loss-of-signal activity can be used to understand the reporter gene at the transcription factor-level as they relate to the gene HIF1A. Furthermore, this assay endpoint can be referred to as a primary readout, because this assay has produced multiple assay endpoints where this one serves a reporter gene function. To generalize the intended target to other relatable targets, this assay endpoint is annotated to the dna binding intended target family, where the subfamily is basic helix-loop-helix protein.
Human liver HepG2 cells are transiently transfected with multiple reporter transcription units (MRTUs) in 6-well plates using FuGene 6 reagent (Roche; 3 ml FuGene/1 mg DNA). The MRTU constructs are regulated by a cis-regulating element (promoter). […] A major difference between the CIS and TRANS system is that in CIS activities of endogenous TFs are measured, whereas the TRANS assay evaluates changes in activities of exogenous, chimeric NR-Gal4 proteins. […] At the end of 24 hour incubation, total RNA was isolated using TriZol reagent (Invitrogen). The isolated RNA is then reverse-transcribed using oligo(dT) primer and Mo-MLV reverse transcriptase (Invitrogen) with DNAse I (Ambion) treatment for 30 min. The one-tenth of the produced cDNA was amplified by PCR using Taq DNA polymerase (Invitrogen) and two reporter sequence-specific primers. The PCR products were fluorescently labeled by primer extension with 6-arboxyfluorescein (6-FAM) 5'-labeled reporter sequence-specific primer (2 min at 95 C, 20 s at 68 C and 10 min at 72 C) and these products were digested with 5U of HpaI (New England Biolabs) for 2h at 37 C. The fragments were purified using Qiaquick PCR columns (Qiagen), analyzed on an ABI 3130xL genetic analyzer (Applied Biosystems) with peak positions identified by using a set of X-rhodamine (ROX)-labeled MapMarker1000 molecular weight standards (BioVentures). The raw capillary electrophoresis data was processed using Attagraph software (Attagene).

Chain of Hypoxia-inducible factor 1-alpha (Homo sapiens) (Q16665 whole entry, looked up): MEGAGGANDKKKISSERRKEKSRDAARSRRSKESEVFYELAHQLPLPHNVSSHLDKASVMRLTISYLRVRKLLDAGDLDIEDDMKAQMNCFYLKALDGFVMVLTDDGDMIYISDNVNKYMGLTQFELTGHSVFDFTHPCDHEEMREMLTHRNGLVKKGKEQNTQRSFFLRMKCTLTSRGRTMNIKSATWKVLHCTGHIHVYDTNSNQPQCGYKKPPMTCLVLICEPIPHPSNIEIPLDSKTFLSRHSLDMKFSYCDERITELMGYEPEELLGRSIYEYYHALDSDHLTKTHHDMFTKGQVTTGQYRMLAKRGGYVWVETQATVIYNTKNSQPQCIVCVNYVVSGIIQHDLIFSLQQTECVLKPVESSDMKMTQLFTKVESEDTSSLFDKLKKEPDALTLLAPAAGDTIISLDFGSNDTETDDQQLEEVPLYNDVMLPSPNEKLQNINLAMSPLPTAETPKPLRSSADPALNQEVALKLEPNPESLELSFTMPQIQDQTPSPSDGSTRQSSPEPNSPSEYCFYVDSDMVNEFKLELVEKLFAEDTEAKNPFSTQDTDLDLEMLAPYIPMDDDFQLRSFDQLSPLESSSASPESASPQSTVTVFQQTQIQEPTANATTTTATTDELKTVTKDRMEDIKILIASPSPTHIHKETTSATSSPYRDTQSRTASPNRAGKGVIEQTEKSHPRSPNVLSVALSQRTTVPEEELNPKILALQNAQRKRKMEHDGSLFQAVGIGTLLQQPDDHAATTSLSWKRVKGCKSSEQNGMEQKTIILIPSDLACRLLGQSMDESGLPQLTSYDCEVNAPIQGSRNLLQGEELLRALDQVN

Row | Compound | outcome | AC50
1 | Nc1ccc(Cl)c([N+](=O)[O-])c1 | inactive | 
2 | O=C1c2ccccc2C(=O)c2c(O)ccc(O)c21 | inactive | 
3 | CCCOCCO | inactive | 
4 | CCC1(C)NC(=O)NC1=O (stereo not given) | inactive | 
5 | COC(C)(C)CCO | inactive | 
6 | CCCCCCCCCCCCN1CCCCCC1=O | inactive | 
7 | OCCOCCN1CCN(C2=Nc3ccccc3Sc3ccccc32)CC1 | inactive | 
8 | CCC(Cl)C(Cl)C(Cl)CC(Cl)C(Cl)C(C)Cl (stereo not given) | inactive | 
9 | CC(C)CC(C)CC(O)CC(C)C (stereo not given) | inactive | 
10 | CC(=O)O[C@@H]1CC2CCC1(C)C2(C)C (stereo not given in full) | inactive | 
11 | CC(C)Nc1nc(N)nc(Cl)n1 | inactive | 
12 | Oc1ccc2cc(SSc3ccc4cc(O)ccc4c3)ccc2c1 |  | 30.6 µM (active)
13 | CC(C)CCCCCCCCCCCCCCC(=O)O | inactive | 
14 | CC=CC=CCOC(=O)C(C)C | inactive | 
15 | C=CC(C)C#N (stereo not given) | inactive | 
16 | CCC1CCCCC1 | inactive | 
17 | O=C1OC2(c3ccccc31)c1ccc(O)c(Br)c1Oc1c2ccc(O)c1Br | inactive | 
18 | CN(C)c1ccncc1 | inactive | 
19 | COC(=O)C=C(C)CCC=C(C)C | inactive | 
20 | OCC#CCO | inactive | 

Row | Compound | outcome | AC50
21 | c1ccc(CN(Cc2ccccc2)Cc2ccccc2)cc1 | inactive | 
22 | C[C@@H]1CCN(C(=O)[C@H](CCCN=C(N)N)NS(=O)(=O)c2cccc3c2NC[C@H](C)C3)[C@@H](C(=O)O)C1 | inactive | 
23 | CC(=O)C(C)O (stereo not given) | inactive | 
24 | COC(=O)Nc1ccc(Cl)c(Cl)c1 | inactive | 
25 | CC(C)C(OC(=O)c1ccccc1)C(C)(C)COC(=O)c1ccccc1 (stereo not given) | inactive | 
26 | COc1ccccc1N=Nc1c(S(=O)(=O)O)cc2cc(S(=O)(=O)O)cc(NC(C)=O)c2c1O | inactive | 
27 | CSc1c(Cl)c(Cl)c(Cl)c(Cl)c1Cl | inactive | 
28 | CC1(C)O[C@@H]2[C@@H](CO[C@@]3(COS(N)(=O)=O)OC(C)(C)O[C@@H]23)O1 | inactive | 
29 | OC[C@H]1O[C@@H](Oc2ccc(O)cc2)[C@H](O)[C@@H](O)[C@@H]1O | inactive | 
30 | Nc1ccc2c(O)cc(S(=O)(=O)O)cc2c1 | inactive | 
31 | NCc1ccco1 | inactive | 
32 | COc1cc([C@@H]2c3cc4c(cc3[C@@H](O[C@@H]3O[C@@H]5CO[C@@H](C)O[C@H]5[C@H](O)[C@H]3O)[C@H]3COC(=O)[C@H]23)OCO4)cc(OC)c1O | inactive | 
33 | O=[N+]([O-])c1ccc(O)cc1C(F)(F)F | inactive | 
34 | Cc1cc(=O)oc2cc(N(C)C)ccc12 | inactive | 
35 | COC(=O)c1ccc(OC)cc1 | inactive | 
36 | C=C(C)[C@@H]1CC=C(C)C(=O)C1 | inactive | 
37 | C=C(C)C(=O)OCC(CC)(COC(=O)C(=C)C)COC(=O)C(=C)C | inactive | 
38 | CC(=O)CC(=O)Nc1ccccc1 |  | 24.2 µM (active)
39 | CCC(C)=O | inactive | 
40 | CCCC(O)C(O)CO (stereo not given) | inactive | 
